PubChem BioAssay AID1209 (Sanford-Burnham Center for Chemical Genomics, 2008)
The campaign covered roughly 190,000 compounds. About 810 (0.43%) were called active. The sample holds actives, similar compounds and a random draw of the others, so the mix is not that of the screen. Unmarked numbers belong to inactive results. Cut-off read from the data, not from the text of the source: active = inhibition above about 50%; inactive = the rest.

Molecular target: Mannose-6-phosphate isomerase (Homo sapiens) (UniProt P34949)
Sequence (P34949 whole entry, looked up): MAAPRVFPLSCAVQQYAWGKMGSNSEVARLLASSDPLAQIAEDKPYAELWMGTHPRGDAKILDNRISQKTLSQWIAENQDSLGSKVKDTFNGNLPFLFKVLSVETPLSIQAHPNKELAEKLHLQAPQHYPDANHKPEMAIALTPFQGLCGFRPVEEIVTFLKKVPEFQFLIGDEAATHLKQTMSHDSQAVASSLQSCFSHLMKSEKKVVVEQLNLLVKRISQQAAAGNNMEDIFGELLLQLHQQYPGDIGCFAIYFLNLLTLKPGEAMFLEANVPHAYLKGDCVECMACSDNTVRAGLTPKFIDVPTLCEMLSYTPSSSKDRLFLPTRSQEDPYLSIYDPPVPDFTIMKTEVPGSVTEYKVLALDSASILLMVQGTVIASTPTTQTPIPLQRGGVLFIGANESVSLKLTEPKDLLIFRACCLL
Experiment: MPI enzyme activity inhibition – biochemical, fluorescence intensity, coupled assay, primary screen (AID 1209);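 note: plate controls were DMSO vehicle for no effect and wells lacking substrate for full effect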
Settings: purified PMI enzyme, at 20 µM, active compounds read high

| SMILES | inhibition |
| --- | --- |
| Cc1cc(N/N=C\c2ccccc2)nc(-c2ccccc2O)n1 | 17.7% |
| CCCCNc1nc(NC)nc(Cl)c1SC | 0.4% |
| O=C1CSc2ccc(C(=O)Nc3cccc(S(=O)(=O)Nc4ccc(Br)cc4)c3)cc2N1 | 62.8% (active) |
| COc1cc(-c2nnc(SCc3cc(=O)oc4cc(C)ccc34)o2)cc(OC)c1OC | 12.5% |
| CCCOc1ccc(CNC(=S)NCc2ccc(OC(C)C)cc2)cc1 | 6.1% |
| O=C(Nc1nc(-c2cccs2)cs1)c1cc2ccccc2oc1=O | -3.3% |
| CCC(=O)NC(=S)Nc1ccc(NC(=O)COc2ccccc2)cc1 | 10.1% |
| CCOC(=O)NC1(NCc2ccccc2)Oc2ccccc2O1 | 51.2% (active) |
| CC1=C(C(N)=O)C(c2cccs2)NC(=S)N1 (configuration not stated) | -11.8% |
| C[C@]12CC[C@@H]3c4cc(O)c(O)cc4CC[C@H]3[C@@H]1CC[C@@H]2O | 51.8% (active) |
| CCc1c(C)sc(NC(=O)CSc2nc3c(c(C(F)(F)F)n2)CCc2ccccc2-3)c1C#N | 0.3% |
| CC(NC(=O)Nc1ccc2c(c1)OCO2)C1CCCO1 (configuration not stated) | 0.5% |
| Cc1ccc(NCc2ccccc2O)cc1C | 19.9% |
| COc1cc(/C=c2\sc3nc(=O)c(-c4ccccc4)nn3c2=O)ccc1OCCC(C)C | -1.8% |
| O=[N+]([O-])c1ccc2c(c1)[nH]c(=S)n2-c1ccccc1 | 58.6% (active) |
| Cc1c(C(=O)N2CCCCC2)sc(N)c1C#N | 8.9% |
| CCOc1cc(NC(=O)CCl)c(OCC)cc1NC(C)=O | -3.2% |
| CCCn1c(CNS(=O)(=O)c2ccc(C)cc2)nc2ccccc21 | 83.3% (active) |
| O=[N+]([O-])c1cc(Cl)c2cccnc2c1O | 14.6% |
| COc1ccc(C)cc1NC(=O)CSc1nnc(-c2ccco2)n1N | 10.6% |
| Cc1ccc(N=C2NC(=O)c3cc([N+](=O)[O-])ccc32)cc1 | 14.1% |

| SMILES | inhibition |
| --- | --- |
| c1cc(-c2ccncc2)ccn1 | -8.5% |
| NC(=O)c1c(NC(=O)CCCn2cnc([N+](=O)[O-])n2)sc2c1CCCC2 | 55.6% (active) |
| O=Cc1cn(-c2ccc(F)cc2)c2ccccc12 | 4.3% |
| COC(=O)c1ccc(CSc2nnc(C)s2)cc1 | 8.5% |
| CC(C)(C)c1ccc(C(=O)CSc2nc3ccccc3c(=O)[nH]2)cc1 | -6.3% |
| COc1ccc(NS(=O)(=O)c2ccc(N3CCCC3)c(NC(=S)Nc3ccc(SC(F)F)cc3)c2)cc1 | 59% (active) |
| COc1ccc(CCNC(=O)c2nnn(CC(=O)Nc3cccc(F)c3)c2N)cc1OC | -0.3% |
| COc1ccc2cc(CN(CC3CCCO3)C(=O)Nc3ccccc3OC)c(=O)[nH]c2c1 (configuration not stated) | 3.2% |
| CC(C)CN(CC(C)C)S(=O)(=O)N1CCC(C(=O)NCc2ccc(F)cc2)CC1 | 2.6% |
| O=S(=O)(Nc1cccnc1)c1ccc(Cl)c(C(F)(F)F)c1 | 6% |
| O=C(NCc1cn2ccccc2n1)c1ccccc1 | -15.8% |
| COc1ccc(-c2nn[nH]n2)cc1OC | -5% |
| CCOc1cc(Cl)c(NC(C)=O)cc1OCC | -3% |
| COc1ccc(-c2noc(CN(C(=O)C(C)(C)C)C(C)C)n2)cc1 | 15.9% |
| COc1ccc(NC(=O)c2cccc(S(=O)(=O)Nc3ccc(Br)cc3)c2)cn1 | 12.5% |
| O=C(Nc1cnn(Cc2ccc(F)cc2)c1)C(c1ccccc1)c1ccccc1 | 16% |
| C=CCn1c(COc2ccc3c(c2)CCCC3)nnc1SCC(=O)Nc1cccc(SC)c1 | 15% |
| Cc1nc2cc3c(cc2c(C)c1C(=O)OC(C)C)OCO3 | -5.2% |
| O=C(Cc1csc(N2CCOCC2)n1)N/N=C/c1cccc(O)c1 | 3.3% |
| COc1ccc2c(C)c(Cl)c(=O)oc2c1 | 3.5% |
| O=c1cc(-c2ccccc2Cl)oc2cccc(O)c12 | -9.9% |

| SMILES | inhibition |
| --- | --- |
| CN(C)C=Nc1nonc1N | -5.6% |
| C[N+](C)(C)CCCNC(=O)c1ccc(/C=N/O)nc1 | 83.5% (active) |
| CCOC(=O)Cc1csc(NC(=O)c2c(-c3ccccc3)noc2C)n1 | 2.9% |
| NC(=O)c1sc2nc3c(cc2c1N)CCC3 | -8% |
| COc1ccccc1C1C(C(C)=O)=C(O)C(=O)N1CCc1ccccc1 (configuration not stated) | 4.1% |
| O=[N+]([O-])c1cc(Cl)c(O)c2ncccc12 | 51.7% (active) |
| O=C(O)C1OC(Oc2c(-c3ccc(O)c(O)c3)oc3cc(O)cc(O)c3c2=O)C(O)C(O)C1O (configuration not stated) | 23.4% |
| CSc1ccc(/C=C/c2ccc3cccc(O)c3n2)cc1 | -33.5% |
| CCN1C(=O)N(C)C2(c3ccccc3)N(C)C(=O)N(C)C12c1ccccc1 (configuration not stated) | 13.6% |
| COc1ccc(NS(=O)(=O)c2ccc(N3CCCC3)c(NC(=S)Nc3cccc(S(=O)(=O)N(C)C)c3)c2)cc1 | 69.9% (active) |
| c1ccc2c(c1)nc(N1CCN(C3CCCCC3)CC1)c1nnnn12 | 4.7% |
| O=C(CSC1=Nc2ccccc2C2CC=NN12)Nc1ccc(F)cc1Cl (configuration not stated) | 12.3% |
| O=C(c1cn[nH]c1)c1cc(F)ccc1O | 12.2% |
| Oc1c(C(c2cccs2)N2CCN(c3ccccc3)CC2)sc2ncnn12 (configuration not stated) | -6.2% |
| CC(C)N=c1scc(-c2cccs2)n1/N=C/c1ccc(O)c(O)c1O | 75.9% (active) |
| CCCCN(C(=O)Cn1nnc2ccccc21)C(C(=O)NCc1ccco1)c1ccncc1 (configuration not stated) | -0.5% |
| Cc1cccc(-n2c(=S)[nH]c3c(oc4ccccc43)c2=O)c1 | -1.9% |
| [N-]=[N+]=CC(=O)CNC(=O)[C@@H](Cc1ccccc1)N1C(=O)c2ccccc2C1=O | -1.7% |
| COc1cc(/C=C/C(=O)CC(=O)/C=C/c2ccc(O)c(OC)c2)ccc1O | 5.3% |
| NC(=O)C1=C[C@H](c2coc3ccccc3c2=O)C[C@H](OCc2ccc(CO)cc2)O1 | -2.4% |
